According to PubChem BioAssay (EPA / NIEHS):
Values joined by “and” are separate entries in the source; they are usually repeats but may differ in a detail not shown here. Identical values can stand only once. Inconclusive results are not listed. Some structures have more than one record in an assay (separate samples or runs), and their calls can disagree. Active and inactive are the calls of the source. The calls were made as follows, unless noted: active = hit-call score of the fitted dose curve at least 0.9, where 1 is the maximum; inactive = score below 0.9.

What was measured:
[1] = ATG_TAL_CIS: Attagene CIS-FACTORIAL HepG2 Assay for human TAL Basal Promoter (AID 2282966); conditions: HepG2 Attagene cis-factorial TAL promoter reporter; actives raise or lower the signal;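 also: background control endpoint measuring basal TAL promoter reporter mRNA not a specific factor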
In short: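 HepG2, transient MRTU transfection, 24 h compound exposure; RNA → oligo(dT) RT → PCR → 6-FAM primer extension → HpaI digest → CE fluorescence. Bidirectional curve fit vs DMSO. Background-control readout.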

[2] = ATG_TGFb_CIS: Attagene CIS-FACTORIAL HepG2 Assay for human Transforming Growth Factor (TGF) (AID 2282967); conditions: HepG2 Attagene CIS TGFb reporter, mRNA transcription; actives raise or lower the signal
In short: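 Bidirectional fitting relative to DMSO gave the endpoint. Underlying data: reporter mRNA from HepG2 cells carrying transiently transfected cis-regulated reporter constructs, harvested 24 h after dosing and analyzed by RT-PCR and capillary electrophoresis.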

[3] = ATG_VDRE_CIS: Attagene CIS-FACTORIAL HepG2 Assay for human Vitamin D Receptor Element (VDRE) (AID 2282968); conditions: HepG2 VDRE cis-reporter transcription, actives raise or lower the signal
In short: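 Transient MRTU transfection of HepG2, 24 h compound exposure. Readout: reporter transcripts via RT-PCR and capillary electrophoresis, fluorescence. Bidirectional fit vs DMSO.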

[4] = target: Estrogen receptor (Homo sapiens) (UniProt P03372); assay: ATG_ERa_TRANS: Attagene TRANS-FACTORIAL HepG2 Assay for human Estrogen Receptor alpha (ERa) (AID 2282970; active = hit-call score of the fitted dose curve at least 0.9, where 1 is the maximum); conditions: HepG2 Attagene TRANS ERa GAL4 reporter, mRNA
Chain of Estrogen receptor (Homo sapiens) (P03372 whole entry, looked up, the tested form may be a part): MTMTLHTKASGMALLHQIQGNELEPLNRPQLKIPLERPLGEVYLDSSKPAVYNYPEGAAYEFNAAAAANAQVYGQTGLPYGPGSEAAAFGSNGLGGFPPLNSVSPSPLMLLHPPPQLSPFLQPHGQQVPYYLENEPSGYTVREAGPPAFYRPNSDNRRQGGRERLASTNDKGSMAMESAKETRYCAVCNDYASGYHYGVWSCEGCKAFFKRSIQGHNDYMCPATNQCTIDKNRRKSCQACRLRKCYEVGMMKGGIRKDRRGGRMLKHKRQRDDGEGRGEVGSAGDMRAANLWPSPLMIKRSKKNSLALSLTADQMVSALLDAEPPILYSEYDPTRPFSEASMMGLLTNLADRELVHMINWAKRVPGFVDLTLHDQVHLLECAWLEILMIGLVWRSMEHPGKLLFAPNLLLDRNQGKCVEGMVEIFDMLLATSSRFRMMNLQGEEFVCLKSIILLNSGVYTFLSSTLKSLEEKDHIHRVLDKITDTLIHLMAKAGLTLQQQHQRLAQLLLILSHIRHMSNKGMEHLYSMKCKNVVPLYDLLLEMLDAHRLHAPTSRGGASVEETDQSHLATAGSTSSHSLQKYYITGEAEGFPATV
In short: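 Reporter mRNA induction after 24 hours, detected by fluorescent RT-PCR and capillary electrophoresis, gives the read-out. Cells are HepG2 transiently transfected with GAL4-UAS reporter transcription units responding to chimeric NR-Gal4. Activity is taken as gain of signal over DMSO baseline.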

[5] = target: X-box-binding protein 1 (Homo sapiens) (UniProt P17861); assay: ATG_Xbp1_CIS: Attagene CIS-FACTORIAL HepG2 Assay for human X-box Binding Protein 1 (XBP1) (AID 2282972); conditions: HepG2 XBP1 cis-element reporter, Attagene multiplex; actives raise or lower the signal
Chain of X-box-binding protein 1 (Homo sapiens) (P17861 whole entry, looked up): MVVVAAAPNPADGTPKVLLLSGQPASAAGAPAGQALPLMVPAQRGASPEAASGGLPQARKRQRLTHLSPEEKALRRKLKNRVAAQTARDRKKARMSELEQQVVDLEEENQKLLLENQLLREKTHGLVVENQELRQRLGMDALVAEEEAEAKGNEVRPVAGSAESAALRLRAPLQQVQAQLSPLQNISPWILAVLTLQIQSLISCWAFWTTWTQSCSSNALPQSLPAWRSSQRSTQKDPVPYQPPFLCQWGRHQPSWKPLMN
In short: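 Changes in reporter transcript abundance, read by RT-PCR and capillary electrophoresis, reflect endogenous transcription factor activity. Transfected HepG2 cells received compound for 24 hours; DMSO defined baseline for bidirectional analysis.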

[6] = ATG_M_19_TRANS: Attagene TRANS-FACTORIAL HepG2 Assay for M19 Transcription Factor (Internal Marker) (AID 2282974; active = hit-call score of the fitted dose curve at least 0.9, where 1 is the maximum); conditions: HepG2 Attagene TRANS-FACTORIAL M19 internal marker reporter
In short: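 Measured here: internal-marker reporter transcript from HepG2 cells transfected with MRTUs, harvested at 24 h. cDNA PCR products were 6-FAM labelled by primer extension, cut with HpaI for 2 h at 37 C, and resolved by CE.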

[7] = target: Glucocorticoid receptor (Homo sapiens) (UniProt P04150); assay: ATG_GR_TRANS: Attagene TRANS-FACTORIAL HepG2 Assay for human Glucocorticoid Receptor (GR) (AID 2282978; active = hit-call score of the fitted dose curve at least 0.9, where 1 is the maximum;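 also: activators score as hits since higher reporter transcript over DMSO is fitted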); conditions: HepG2 Attagene TRANS GR reporter, mRNA transcription
Chain of Glucocorticoid receptor (Homo sapiens) (P04150 whole entry, looked up, the tested form may be a part): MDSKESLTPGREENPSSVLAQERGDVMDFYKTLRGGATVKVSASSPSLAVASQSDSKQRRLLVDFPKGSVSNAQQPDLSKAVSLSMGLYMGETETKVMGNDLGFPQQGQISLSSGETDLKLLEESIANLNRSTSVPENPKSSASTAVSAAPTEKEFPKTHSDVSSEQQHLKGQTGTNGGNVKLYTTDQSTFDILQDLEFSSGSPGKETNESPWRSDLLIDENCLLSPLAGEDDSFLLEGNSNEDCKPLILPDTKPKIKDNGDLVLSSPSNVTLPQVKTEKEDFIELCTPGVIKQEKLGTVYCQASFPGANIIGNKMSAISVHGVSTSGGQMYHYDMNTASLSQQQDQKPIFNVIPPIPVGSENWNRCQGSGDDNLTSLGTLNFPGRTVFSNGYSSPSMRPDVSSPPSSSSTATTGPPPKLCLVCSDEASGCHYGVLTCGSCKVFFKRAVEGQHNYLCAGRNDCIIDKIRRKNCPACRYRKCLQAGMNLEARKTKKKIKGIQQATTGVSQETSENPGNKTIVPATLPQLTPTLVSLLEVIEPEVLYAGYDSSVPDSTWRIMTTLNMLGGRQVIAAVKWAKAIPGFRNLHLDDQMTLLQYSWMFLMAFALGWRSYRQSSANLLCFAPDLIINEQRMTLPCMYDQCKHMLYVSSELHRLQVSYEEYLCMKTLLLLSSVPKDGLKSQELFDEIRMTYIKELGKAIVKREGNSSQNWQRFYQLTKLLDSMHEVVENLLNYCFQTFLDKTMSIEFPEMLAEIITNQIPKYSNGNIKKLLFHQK
In short: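 Measurement of GAL4-UAS-driven reporter mRNA in human HepG2 liver cells 24 h post-dosing, using RT-PCR with fluorescent labelling and capillary electrophoresis; the transfected constructs report exogenous NR-GAL4 chimera activity, fitted upward against DMSO.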

[8] = ATG_M_32_TRANS: Attagene TRANS-FACTORIAL HepG2 Assay for M32 Transcription Factor (Internal Marker) (AID 2282984; active = hit-call score of the fitted dose curve at least 0.9, where 1 is the maximum;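 also: transcript level of a background control reporter unit measured by RT-PCR and capillary electrophoresis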); conditions: HepG2 Attagene TRANS M32 internal marker reporter
In short: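 Read-out: fluorescent reporter cDNA fragments resolved by capillary electrophoresis after RT-PCR of total RNA. Transfected HepG2 cells were exposed to chemical for 24 h. Activity scored in the positive direction relative to DMSO.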

[9] = target: Nuclear receptor subfamily 4 group A member 2 (Homo sapiens) (UniProt P43354); assay: ATG_NURR1_TRANS: Attagene TRANS-FACTORIAL HepG2 Assay for human Nuclear Receptor Related Protein 1 (NURR1) (AID 2282985; active = hit-call score of the fitted dose curve at least 0.9, where 1 is the maximum); conditions: HepG2 Attagene TRANS reporter, mRNA readout
Chain of Nuclear receptor subfamily 4 group A member 2 (Homo sapiens) (P43354 whole entry, looked up, the tested form may be a part): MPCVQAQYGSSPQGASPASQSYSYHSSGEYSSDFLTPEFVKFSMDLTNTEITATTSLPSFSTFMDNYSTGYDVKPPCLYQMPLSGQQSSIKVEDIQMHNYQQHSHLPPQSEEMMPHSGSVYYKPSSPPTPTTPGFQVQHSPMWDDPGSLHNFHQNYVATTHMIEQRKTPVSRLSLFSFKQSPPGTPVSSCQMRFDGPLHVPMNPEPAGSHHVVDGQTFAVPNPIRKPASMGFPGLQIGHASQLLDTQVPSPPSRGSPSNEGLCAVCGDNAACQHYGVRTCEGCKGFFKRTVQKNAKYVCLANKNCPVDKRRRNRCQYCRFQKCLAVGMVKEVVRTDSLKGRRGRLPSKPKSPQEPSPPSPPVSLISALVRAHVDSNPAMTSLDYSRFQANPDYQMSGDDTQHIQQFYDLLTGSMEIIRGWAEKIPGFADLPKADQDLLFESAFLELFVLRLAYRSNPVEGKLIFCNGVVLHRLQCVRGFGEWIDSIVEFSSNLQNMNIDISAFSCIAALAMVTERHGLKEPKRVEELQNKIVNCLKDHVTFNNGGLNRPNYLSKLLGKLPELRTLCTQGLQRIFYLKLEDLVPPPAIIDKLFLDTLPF
In short: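 Read-out: reporter mRNA induction by RT-PCR plus capillary electrophoresis with fluorescence detection, after 24 h dosing of transfected HepG2 cells. Exogenous NR-Gal4 chimera activity drives GAL4-UAS reporter; activity fitted upward versus DMSO.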

[10] = target: Transcriptional activator Myb (Homo sapiens) (UniProt P10242); assay: ATG_Myb_CIS: Attagene CIS-FACTORIAL HepG2 Assay for human Myeloblastosis (Myb) Proto-Oncogene Transcription Factor (AID 2282986); conditions: HepG2 Attagene CIS-FACTORIAL Myb reporter transcription; actives raise or lower the signal
Chain of Transcriptional activator Myb (Homo sapiens) (P10242 whole entry, looked up): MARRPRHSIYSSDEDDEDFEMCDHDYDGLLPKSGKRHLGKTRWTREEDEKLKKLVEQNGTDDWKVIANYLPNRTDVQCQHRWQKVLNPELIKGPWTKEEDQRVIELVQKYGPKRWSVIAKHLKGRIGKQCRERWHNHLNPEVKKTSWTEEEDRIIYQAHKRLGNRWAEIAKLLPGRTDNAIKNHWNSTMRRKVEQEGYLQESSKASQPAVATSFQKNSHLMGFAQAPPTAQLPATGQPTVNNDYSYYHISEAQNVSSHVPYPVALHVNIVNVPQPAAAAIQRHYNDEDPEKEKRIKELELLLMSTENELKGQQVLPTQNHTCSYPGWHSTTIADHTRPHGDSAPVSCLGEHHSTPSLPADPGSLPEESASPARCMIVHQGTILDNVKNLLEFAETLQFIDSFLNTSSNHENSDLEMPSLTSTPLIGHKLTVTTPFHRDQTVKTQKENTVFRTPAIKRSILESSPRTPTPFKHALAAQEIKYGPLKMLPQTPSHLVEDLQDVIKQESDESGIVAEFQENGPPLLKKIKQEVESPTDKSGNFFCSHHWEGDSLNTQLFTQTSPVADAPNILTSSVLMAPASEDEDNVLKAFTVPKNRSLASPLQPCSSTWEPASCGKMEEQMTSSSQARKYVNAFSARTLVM
In short: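 Fluorescence signals from capillary electrophoresis of RT-PCR-amplified reporter cDNA give the read-out. Cells: HepG2 transfected with multiple cis-regulated reporter units. Exposure lasts 24 hours; DMSO defines baseline for gain or loss of signal.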

[11] = target: Nuclear respiratory factor 1 (Homo sapiens) (UniProt Q16656); assay: ATG_NRF1_CIS: Attagene CIS-FACTORIAL HepG2 Assay for human Nuclear Respiratory Factor 1 (NRF1) Orphan Gene (AID 2282987); conditions: HepG2 NRF1 cis-element reporter, Attagene multiplex; actives raise or lower the signal
Chain of Nuclear respiratory factor 1 (Homo sapiens) (Q16656 whole entry, looked up): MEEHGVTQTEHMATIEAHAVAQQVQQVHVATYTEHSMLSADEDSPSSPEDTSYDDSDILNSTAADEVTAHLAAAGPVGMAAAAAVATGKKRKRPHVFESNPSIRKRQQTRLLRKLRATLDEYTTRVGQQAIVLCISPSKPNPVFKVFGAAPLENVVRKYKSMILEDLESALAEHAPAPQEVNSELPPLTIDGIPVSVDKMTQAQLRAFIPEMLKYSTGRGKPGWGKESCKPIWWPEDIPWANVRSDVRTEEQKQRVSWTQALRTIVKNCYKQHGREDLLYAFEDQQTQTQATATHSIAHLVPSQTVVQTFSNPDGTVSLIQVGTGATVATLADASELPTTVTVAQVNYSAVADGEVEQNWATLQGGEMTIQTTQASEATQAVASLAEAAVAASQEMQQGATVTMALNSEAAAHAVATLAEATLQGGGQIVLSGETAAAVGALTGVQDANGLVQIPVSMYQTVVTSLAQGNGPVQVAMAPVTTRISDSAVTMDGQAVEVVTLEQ
In short: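 Transcriptional reporter readout, one component of a 52-endpoint multiplexed HepG2 panel. Exposure 24 h; mRNA detected via RT-PCR and fluorescent capillary electrophoresis; fitting in both directions against DMSO.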

[12] = ATG_NFI_CIS: Attagene CIS-FACTORIAL HepG2 Assay for human Nuclear Factor I (NFI) (AID 2282989); conditions: HepG2 cis-regulatory reporter, NFI response element transcription; actives raise or lower the signal
In short: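 Cells: human liver HepG2, transiently transfected with promoter-regulated reporter transcription units. Exposure 24 h. Detection: fluorescent RT-PCR products separated by capillary electrophoresis, normalised to DMSO negative control.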

[13] = target: Bile acid receptor (Homo sapiens) (UniProt Q96RI1); assay: ATG_FXR_TRANS: Attagene TRANS-FACTORIAL HepG2 Assay for Farnesoid X Receptor (FXR) (AID 2282979; active = hit-call score of the fitted dose curve at least 0.9, where 1 is the maximum;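 also: hits raise reporter mRNA above DMSO so AC50 marks FXR activation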); conditions: HepG2 Attagene TRANS FXR-GAL4 reporter transcription
Chain of Bile acid receptor (Homo sapiens) (Q96RI1 whole entry, looked up, the tested form may be a part): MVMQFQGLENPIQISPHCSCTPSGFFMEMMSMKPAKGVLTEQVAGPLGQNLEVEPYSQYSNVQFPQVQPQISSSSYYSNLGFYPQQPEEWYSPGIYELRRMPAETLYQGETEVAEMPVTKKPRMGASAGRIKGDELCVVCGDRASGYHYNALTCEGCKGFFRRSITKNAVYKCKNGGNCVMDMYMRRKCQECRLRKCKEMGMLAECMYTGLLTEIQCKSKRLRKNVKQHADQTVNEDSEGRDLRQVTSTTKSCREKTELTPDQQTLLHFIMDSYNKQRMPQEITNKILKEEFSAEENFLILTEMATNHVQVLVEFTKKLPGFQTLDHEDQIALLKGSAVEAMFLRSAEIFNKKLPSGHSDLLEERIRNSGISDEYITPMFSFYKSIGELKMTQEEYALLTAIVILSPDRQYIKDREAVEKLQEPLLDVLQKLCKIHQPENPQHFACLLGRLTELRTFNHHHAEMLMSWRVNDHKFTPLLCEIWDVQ
In short: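 Read-out: fluorescent reporter transcripts quantified by capillary electrophoresis after RT-PCR of total RNA. Source cells were HepG2 transiently carrying chimeric NR-GAL4 plus GAL4-UAS reporter units, dosed 24 h. Activity fitted upward relative to DMSO baseline.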

[14] = target: Oxysterols receptor LXR-beta (Homo sapiens) (UniProt P55055); assay: ATG_LXRb_TRANS: Attagene TRANS-FACTORIAL HepG2 Assay for human Liver X Receptor beta (LXRb) (AID 2282981; active = hit-call score of the fitted dose curve at least 0.9, where 1 is the maximum); conditions: HepG2 Attagene TRANS GAL4-LXRb reporter, mRNA
Chain of Oxysterols receptor LXR-beta (Homo sapiens) (P55055 whole entry, looked up, the tested form may be a part): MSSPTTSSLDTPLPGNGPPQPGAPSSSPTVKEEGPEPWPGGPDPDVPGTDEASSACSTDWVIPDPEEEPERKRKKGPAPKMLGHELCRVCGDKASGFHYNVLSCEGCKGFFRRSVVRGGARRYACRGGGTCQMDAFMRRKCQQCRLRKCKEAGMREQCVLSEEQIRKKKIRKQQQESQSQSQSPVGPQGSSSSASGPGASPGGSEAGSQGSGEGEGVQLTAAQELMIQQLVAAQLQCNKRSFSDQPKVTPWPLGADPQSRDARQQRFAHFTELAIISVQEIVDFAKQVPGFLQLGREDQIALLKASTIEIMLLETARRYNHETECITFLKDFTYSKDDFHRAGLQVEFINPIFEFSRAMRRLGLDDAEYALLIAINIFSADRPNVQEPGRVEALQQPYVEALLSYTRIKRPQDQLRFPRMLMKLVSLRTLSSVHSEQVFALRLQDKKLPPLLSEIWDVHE
In short: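 Readout: fluorescent reporter mRNA fragments resolved by capillary electrophoresis after RT-PCR. System: transiently transfected human HepG2, exogenous LXRb-Gal4 chimera driving GAL4-UAS reporter, 24 h dosing. Activity fitted upward against DMSO baseline.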

[15] = target: Hepatocyte nuclear factor 4-alpha (Homo sapiens) (UniProt P41235); assay: ATG_HNF4a_TRANS: Attagene TRANS-FACTORIAL HepG2 Assay for human Hepatocyte Nuclear Factor 4 alpha (HNF4a) (AID 2282982; active = hit-call score of the fitted dose curve at least 0.9, where 1 is the maximum); conditions: HepG2 HNF4a transactivation reporter, mRNA readout
In short: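 Transient MRTU transfection of HepG2, 24 h dosing. Readout: reporter mRNA via RT-PCR + capillary electrophoresis, fluorescence; activity fit upward relative to DMSO control.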

[16] = ATG_M_06_TRANS: Attagene TRANS-FACTORIAL HepG2 Assay for M06 Transcription Factor (Internal Marker) (AID 2282983; active = hit-call score of the fitted dose curve at least 0.9, where 1 is the maximum); conditions: HepG2 Attagene TRANS M06 internal marker reporter
In short: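 Read-out: fluorescent reporter cDNA fragments resolved by capillary electrophoresis after RT-PCR and HpaI cut. Source cells were HepG2 carrying transfected multi-reporter GAL4 constructs, dosed 24 h. Increase over DMSO control analysed.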

[17] = target: Nuclear receptor subfamily 1 group I member 3 (Homo sapiens) (UniProt Q14994); assay: ATG_CAR_TRANS: Attagene TRANS-FACTORIAL HepG2 Assay for human Constitutive Androstane Receptor (CAR) (AID 2282969; active = hit-call score of the fitted dose curve at least 0.9, where 1 is the maximum;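 also: activators raise reporter mRNA above DMSO so AC50 marks induction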); conditions: HepG2 Attagene TRANS-FACTORIAL CAR reporter
Chain of Nuclear receptor subfamily 1 group I member 3 (Homo sapiens) (Q14994 whole entry, looked up, the tested form may be a part): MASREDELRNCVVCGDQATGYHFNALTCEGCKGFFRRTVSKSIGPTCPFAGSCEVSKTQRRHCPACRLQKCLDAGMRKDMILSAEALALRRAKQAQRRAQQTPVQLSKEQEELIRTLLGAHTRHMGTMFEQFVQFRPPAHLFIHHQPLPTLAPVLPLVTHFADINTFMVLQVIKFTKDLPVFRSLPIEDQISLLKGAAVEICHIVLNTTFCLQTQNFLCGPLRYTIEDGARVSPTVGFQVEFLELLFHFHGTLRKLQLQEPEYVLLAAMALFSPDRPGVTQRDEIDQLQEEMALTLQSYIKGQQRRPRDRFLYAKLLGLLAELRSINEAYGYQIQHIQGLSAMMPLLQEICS
In short: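 Transiently transfected HepG2, multiplex TRANS reporters (CAR-Gal4 chimera driving GAL4-UAS reporter). 24 h dosing. Readout: reporter transcript by RT-PCR + capillary electrophoresis, fluorescence intensity; positive direction vs DMSO.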

[18] = ATG_GAL4_TRANS: Attagene TRANS-FACTORIAL HepG2 Assay for GAL4 (Internal Marker) (AID 2282976; active = hit-call score of the fitted dose curve at least 0.9, where 1 is the maximum); conditions: HepG2 Attagene TRANS GAL4 internal marker reporter
In short: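 RT-PCR/capillary electrophoresis readout of reporter mRNA. HepG2, transient MRTU transfection (GAL4-UAS reporters), 24 h compound exposure. Background-control endpoint, positive direction vs DMSO baseline.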

ClC1=C(Cl)[C@]2(Cl)[C@@H]3[C@H]4C[C@H]([C@@H]5O[C@H]45)[C@@H]3[C@@]1(Cl)C2(Cl)Cl
outcome [1]: inactive | outcome [2]: inactive | AC50 [3]: 2.18 µM (active) | outcome [4]: inactive | outcome [5]: inactive | outcome [6]: inactive | outcome [7]: inactive | outcome [8]: inactive | outcome [9]: inactive | outcome [10]: inactive | outcome [11]: inactive | outcome [12]: inactive

O=C(O)C(F)(F)C(F)(F)C(F)(F)C(F)(F)C(F)(F)C(F)(F)C(F)(F)C(F)(F)F
outcome [1]: inactive | AC50 [2]: 48.2 µM (active) and 72.7 µM (active) | outcome [2]: inactive | AC50 [3]: 205 µM (active) and 40 µM (active) | outcome [3]: inactive | AC50 [4]: 27.8 µM (active) and 71.8 µM (active) and 36.7 µM (active) | AC50 [5]: 150 µM (active) and 39.2 µM (active) | outcome [5]: inactive | outcome [6]: inactive | outcome [7]: inactive | AC50 [13]: 151 µM (active) and 219 µM (active) | outcome [13]: inactive | outcome [14]: inactive | outcome [15]: inactive | outcome [16]: inactive | outcome [8]: inactive | outcome [10]: inactive | outcome [11]: inactive | outcome [12]: inactive

O=S(=O)(O)C(F)(F)C(F)(F)C(F)(F)C(F)(F)C(F)(F)C(F)(F)F
outcome [1]: inactive | outcome [2]: inactive | outcome [3]: inactive | outcome [17]: inactive | AC50 [4]: 105 µM (active) | outcome [4]: inactive | outcome [5]: inactive | outcome [6]: inactive | outcome [18]: inactive | outcome [7]: inactive | outcome [13]: inactive | outcome [14]: inactive | outcome [16]: inactive | outcome [8]: inactive | outcome [10]: inactive | outcome [11]: inactive | outcome [12]: inactive

CC(C)(c1ccccc1)c1ccc(O)cc1
outcome [1]: inactive | AC50 [3]: 2.17 µM (active) and 21.3 µM (active) and 10.6 µM (active) | outcome [3]: inactive | outcome [17]: inactive | AC50 [4]: 277 nM (active) [middle of 4 runs] | AC50 [5]: 52.7 µM (active) and 52.2 µM (active) | outcome [5]: inactive | outcome [6]: inactive | outcome [18]: inactive | outcome [7]: inactive | AC50 [13]: 48.9 µM (active) | outcome [13]: inactive | outcome [14]: inactive | outcome [16]: inactive | outcome [8]: inactive | AC50 [10]: 51.8 µM (active) | outcome [10]: inactive | outcome [11]: inactive | AC50 [12]: 49.6 µM (active) | outcome [12]: inactive

CC(C)C(=O)OCC(C)(C)C(OC(=O)C(C)C)C(C)C (stereo not drawn)
outcome [1]: inactive | outcome [2]: inactive | outcome [3]: inactive | outcome [17]: inactive | AC50 [4]: 52.8 µM (active) | outcome [5]: inactive | outcome [6]: inactive | outcome [18]: inactive | outcome [14]: inactive | outcome [10]: inactive | outcome [11]: inactive | outcome [12]: inactive

Clc1ccc(C(c2ccccc2Cl)C(Cl)(Cl)Cl)cc1 (stereo not drawn)
outcome [1]: inactive | outcome [2]: inactive | AC50 [3]: 3.58 µM (active) and 26.9 µM (active) and 15 µM (active) | outcome [3]: inactive | outcome [17]: inactive | AC50 [5]: 70.5 µM (active) and 101 µM (active) and 46.4 µM (active) | outcome [5]: inactive | outcome [6]: inactive | outcome [18]: inactive | outcome [7]: inactive | outcome [14]: inactive | outcome [16]: inactive | outcome [8]: inactive | outcome [10]: inactive | AC50 [11]: 120 µM (active) | outcome [11]: inactive | AC50 [12]: 107 µM (active) and 70.5 µM (active) | outcome [12]: inactive
